Assay results: PubChem BioAssay (Tox21)
Records with an inconclusive call do not appear. Activity calls are given as the source filed them. Calls come from the whole dose curve; as a rule, active = well fitted curve in the direction sought with a large enough effect in the repeat runs; inconclusive = weak or mixed curves; inactive = no such curve, though single readings can be large; an effect the other way counts as inactive or inconclusive.

Experiments:
[1] = Human pregnane X receptor (PXR) small molecule agonists, qHTS cell viability counter screen (AID 1346977); note: nearly all actives have a fitted effect of over 50% in size; note: potency is the fitted concentration of half-maximal effect
Summary of the method: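 PXR-Luc HepG2 cells in medium with 5% charcoal-stripped FBS were pre-incubated 5hr, then exposed to compounds for 24hr at 37C. Viability was read in the same wells by CellTiter-Fluor fluorescence, reagent added after 23hr with a 1hr incubation.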

[2] = Caspase-3/7 induction in HepG2 cells by small molecules, qHTS assay (AID 1346978); note: nearly all actives have a fitted effect of over 15% in size; note: potency is the fitted concentration of half-maximal effect
Summary of the method: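 Wild-type HepG2 cells (2,000/well) were settled 5 h at 37 C, 5% CO2, then exposed to compounds in DMSO for 17 h. Caspase-3/7 activity was read by luminescence 30 min after adding Caspase-Glo 3/7 reagent at room temperature.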

[3] = Caspase-3/7 induction in CHO-K1 cells by small molecules, qHTS cell viability counter screen (AID 1346979); note: nearly all actives have a fitted effect of over 35% in size; note: potency is the fitted concentration of half-maximal effect
Summary of the method: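 Wild-type CHO-K1 cells were seeded at 1,500 per well, rested 5hr at 37 C, then exposed to compounds in DMSO. After 16hr, CellTiter-Fluor reagent was added and fluorescence read 1hr later as the viability measure.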

[4] = Caspase-3/7 induction in CHO-K1 cells by small molecules, qHTS assay (AID 1346980); note: nearly all actives have a fitted effect of over 15% in size; note: potency is the fitted concentration of half-maximal effect
Summary of the method: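 Wild-type cells were seeded at 1,500 per well and settled 5 hr at 37 C, 5% CO2, then exposed to DMSO-dissolved compounds for 17 hr. Caspase-Glo 3/7 reagent was added, and luminescence was read after 30min at room temperature.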

[5] = Caspase-3/7 induction in HepG2 cells by small molecules, qHTS cell viability counter screen (AID 1346981); note: nearly all actives have a fitted effect of over 30% in size; note: potency is the fitted concentration of half-maximal effect; for activity change, negative = cytotoxicity: series mostly up to about 92 µM
Summary of the method: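 Steps: seed 2,000 HepG2 cells per well; incubate 5 hr at 37 C; pin-add compounds in DMSO; incubate 16 hr; add CellTiter-Fluor; after 1 hr at 37 C and 5% CO2, read fluorescence.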

[6] = biological target: Nuclear receptor subfamily 1 group I member 2 (Homo sapiens) (UniProt O75469); test: Human pregnane X receptor (PXR) small molecule agonists, qHTS assay (AID 1346982); note: nearly all actives have a fitted effect of over 35% in size; note: potency is the fitted concentration of half-maximal effect
Summary of the method: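 Agonist mode qHTS: PXR-Luc HepG2 cells plated 5 hr before DMSO-dissolved compounds were pinned in, cultured 24 hr at 37 C, 5% CO2; ONE-Glo luminescence readout.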

[7] = biological target: Cytochrome P450 2D6 (Homo sapiens) (UniProt P10635); test: Cytochrome P450 Family 2 Subfamily D Member 6 (CYP2D6) small molecule antagonists: luciferase reporter qHTS assay (AID 1671196); note: nearly all actives have a fitted effect of over 50% in size; note: potency is the fitted concentration of half-maximal effect; for activity change, negative = inhibition: series mostly up to about 120 µM
Summary of the method: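 P450-Glo format: CYP2D6 converts a proluciferin substrate to luciferin in an NADPH-driven reaction lasting 1 h at room temperature. Light output, proportional to CYP2D6 activity, reflects interference by test chemicals.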

[8] = biological target: Nuclear receptor subfamily 1 group I member 2 (Rattus norvegicus) (UniProt Q9R1A7); test: Rat pregnane X receptor (rPXR) activation by small molecules, qHTS assay (AID 1346983); settings: rPXR luciferase reporter cells, One-Glo luminescence, 24 h; max activation: hits give high values; note: nearly all actives have a fitted effect of over 20% in size; note: potency is the fitted concentration of half-maximal effect
Summary of the method: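 Cell-based rPXR luciferase reporter assay, 2,000 cells per well, rested 5hr at 37 C before compound addition in DMSO, then 24 hr at 37 C. One-Glo reagent was added and luminescence read after 30 min at room temperature.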

[9] = biological target: Nuclear receptor subfamily 1 group I member 2 (Homo sapiens) (UniProt O75469); test: CYP3A4 induction through human pregnane X receptor (PXR) by small molecules, qHTS assay (AID 1346984); note: nearly all actives have a fitted effect of over 40% in size
Summary of the method: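 Steps: seed DPX-2 cells, 5 hr at 37C; pin-transfer compounds; 24 hr at 37C; add Luciferin-IPA (3uM final), 3 hr at 37C; add One-Glo, 30 min RT; read luminescence.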

[10] = biological target: Nuclear receptor subfamily 1 group I member 2 (Homo sapiens) (UniProt O75469); test: Human pregnane X receptor (PXR) activation by small molecules, qHTS assay (AID 1346985); note: nearly all actives have a fitted effect of over 40% in size
Summary of the method: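 DPX-2 cells (HepG2 co-transfected with a PXR response element and a CYP3A4-promoter luciferase construct) were seeded at 2,000 per well, rested 5 hr at 37C, then exposed to DMSO-dissolved compounds for 24 hr. Activation was read as luciferase luminescence.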
% is set by controls: 0 for no effect and ±100 for the full control effect.

Chain of Cytochrome P450 2D6 (Homo sapiens) (P10635 whole entry, looked up): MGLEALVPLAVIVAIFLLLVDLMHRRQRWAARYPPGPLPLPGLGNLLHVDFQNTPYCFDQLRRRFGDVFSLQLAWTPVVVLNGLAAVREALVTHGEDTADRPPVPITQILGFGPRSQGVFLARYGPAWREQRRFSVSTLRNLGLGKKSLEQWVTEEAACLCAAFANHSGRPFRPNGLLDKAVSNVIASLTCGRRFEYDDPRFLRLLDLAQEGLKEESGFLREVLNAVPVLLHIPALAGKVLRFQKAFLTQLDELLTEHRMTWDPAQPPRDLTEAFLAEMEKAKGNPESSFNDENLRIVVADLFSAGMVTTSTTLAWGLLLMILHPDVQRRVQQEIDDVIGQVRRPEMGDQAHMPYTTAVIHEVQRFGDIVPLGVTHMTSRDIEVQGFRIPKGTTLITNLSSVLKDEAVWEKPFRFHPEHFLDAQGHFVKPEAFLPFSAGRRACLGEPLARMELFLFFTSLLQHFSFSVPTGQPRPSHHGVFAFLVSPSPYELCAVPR
Chain of Nuclear receptor subfamily 1 group I member 2 (Homo sapiens) (O75469 whole entry, looked up): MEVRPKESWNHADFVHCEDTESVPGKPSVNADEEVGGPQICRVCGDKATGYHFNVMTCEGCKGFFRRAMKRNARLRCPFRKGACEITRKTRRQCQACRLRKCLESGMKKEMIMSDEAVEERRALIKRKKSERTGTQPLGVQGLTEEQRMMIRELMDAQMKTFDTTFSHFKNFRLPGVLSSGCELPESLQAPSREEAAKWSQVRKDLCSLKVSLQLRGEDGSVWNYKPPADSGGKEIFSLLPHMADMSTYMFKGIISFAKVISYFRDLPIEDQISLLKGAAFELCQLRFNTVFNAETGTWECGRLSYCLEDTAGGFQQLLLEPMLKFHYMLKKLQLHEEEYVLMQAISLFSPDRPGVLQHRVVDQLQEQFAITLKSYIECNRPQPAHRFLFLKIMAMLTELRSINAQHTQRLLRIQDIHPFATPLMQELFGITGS
Chain of Nuclear receptor subfamily 1 group I member 2 (Rattus norvegicus) (Q9R1A7 whole entry, looked up): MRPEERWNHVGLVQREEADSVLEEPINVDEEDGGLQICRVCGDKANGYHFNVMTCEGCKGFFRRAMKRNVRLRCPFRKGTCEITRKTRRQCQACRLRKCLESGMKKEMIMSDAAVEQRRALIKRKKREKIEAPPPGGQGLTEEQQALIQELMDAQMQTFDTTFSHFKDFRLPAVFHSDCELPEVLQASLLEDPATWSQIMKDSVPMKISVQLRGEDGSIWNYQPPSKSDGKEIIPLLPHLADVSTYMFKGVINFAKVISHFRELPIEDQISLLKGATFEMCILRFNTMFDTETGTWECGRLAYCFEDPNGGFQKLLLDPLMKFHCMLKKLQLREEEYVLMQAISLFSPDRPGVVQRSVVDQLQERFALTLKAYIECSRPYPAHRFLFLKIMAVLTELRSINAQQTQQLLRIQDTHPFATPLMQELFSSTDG

COc1ccc(C)cc1[N+](=O)[O-]
inactive: Potency [1] | Potency [2] | Potency [3] | Potency [4] | Potency [5] | Potency [6] | Potency [7]

Nc1ccc(S(=O)(=O)Nc2ccccc2)cc1
inactive: Potency [1] | Potency [2] | Potency [3] | Potency [4] | Potency [6] | max activation [8] -5.46% | Potency [9] | Potency [10]

CCC(C)(C)CC
inactive: Potency [1] | Potency [2] | Potency [3] | Potency [4] | Potency [5] | Potency [6] | Potency [7]

CC(COCCO)OCCO (centres undefined)
inactive: Potency [1] | Potency [2] | Potency [3] | Potency [4] | Potency [5]
active: Potency [7] 25.8 µM

O=C(OCCCCCCOC(=O)c1ccccc1)c1ccccc1
inactive: Potency [1] | Potency [2] | Potency [3] | Potency [4] | Potency [5] | Potency [6] | Potency [7]

C=C(C)C(=O)OCCOCC
active: Potency [7] 31.9 µM
inactive: Potency [1] | Potency [2] | Potency [3] | Potency [4] | Potency [5] | Potency [6]

CCN(CC)CCNc1ccc(CNC=O)c2sc3ccc(OC)cc3c(=O)c12
active: Potency [1] 9.69 µM | Potency [2] 61.1 µM | Potency [3] 6.11 µM | Potency [4] 30.6 µM | Potency [5] 9.69 µM | Potency [7] 6.33 µM
inactive: Potency [6]

CCC(CC)Nc1ccc(C)c(C)c1
inactive: Potency [1] | Potency [2] | Potency [3] | Potency [4] | Potency [5] | Potency [6] | Potency [7]

CCCCc1ncc(/C=C(\Cc2cccs2)C(=O)O)n1Cc1ccc(C(=O)O)cc1
inactive: Potency [1] | Potency [2] | Potency [3] | Potency [4] | Potency [5] | max activation [8] -2.02% | Potency [7]

O=C(OCCc1ccccc1)c1ccccc1
inactive: Potency [1] | Potency [2] | Potency [3] | Potency [4] | Potency [6]

O=C(NCCO[N+](=O)[O-])c1cccnc1
inactive: Potency [1] | Potency [2] | Potency [3] | Potency [4] | Potency [5] | max activation [8] -6.7%

CC(CSC(=O)c1ccccc1)C(=O)N1C[C@@H](Sc2ccccc2)C[C@H]1C(=O)O (some centres undefined)
inactive: activity change, negative = cytotoxicity [1] 14.3% [at 19 µM] | caspase activation [2] 0.287% [at 19 µM] | activity change, negative = cytotoxicity [3] -1.81% [at 19 µM] | caspase-3/7 activation [4] 0.0462% [at 19 µM] | activation [6] 21.6% [at 19 µM] | max activation [8] -2.82% | Potency [9] | Potency [10] | activity change, negative = inhibition [7] 2.02% [at 23.6 µM]

CC/C=C\CCOC(=O)CC
inactive: Potency [1] | Potency [2] | Potency [3] | Potency [4] | Potency [5] | Potency [6] | Potency [7]

COc1cc(Cl)ccc1Oc1ccc(Cl)cc1Cl
active: Potency [6] 26.5 µM
inactive: Potency [1] | Potency [2] | Potency [3] | Potency [4]

OCCNCc1ccccc1
inactive: Potency [1] | Potency [2] | Potency [3] | Potency [4] | Potency [5] | Potency [6]
active: Potency [7] 35.6 µM

CCCCO
inactive: Potency [1] | Potency [2] | Potency [3] | Potency [4] | Potency [5] | max activation [8] -3.27%

CCC(=O)O[C@]1(C(=O)CCl)[C@@H](C)C[C@H]2[C@@H]3CCC4=CC(=O)C=C[C@]4(C)[C@@]3(F)[C@@H](O)C[C@@]21C
active: Potency [8] 2.24 µM | Potency [7] 15.5 µM
inactive: Potency [1] | Potency [2] | Potency [3] | Potency [4] | Potency [5]

O=C1C(O)=C(O)C(=O)C(O)=C1O
inactive: Potency [1] | Potency [2] | Potency [3] | Potency [4] | Potency [6] | max activation [8] -2.91% | Potency [9] | Potency [10]

CCCCCCCCCCCC(=O)OC[C@@H](O)[C@H]1OC[C@H](OCCO)[C@H]1OCCO
inactive: Potency [1] | Potency [2] | Potency [3] | Potency [4] | Potency [5] | Potency [7]

C1CCCNCCC1
inactive: Potency [1] | Potency [2] | Potency [3] | Potency [4] | Potency [6]

CC(C)(CO)[N+](=O)[O-]
inactive: Potency [1] | Potency [2] | Potency [3] | Potency [4] | Potency [6] | Potency [7]

O=C(O)CC(=O)C(=O)O
inactive: Potency [1] | Potency [2] | Potency [3] | Potency [4] | Potency [7]
active: Potency [6] 48.7 µM

CN(C)c1ccc(/C=C/c2ccc([N+](=O)[O-])cc2)cc1
inactive: activity change, negative = cytotoxicity [1] -0.583% [at 8.39 µM] | caspase activation [2] 0.696% [at 8.39 µM] | caspase-3/7 activation [4] -2.91% [at 8.39 µM]

C[C@H](CCC(=O)O)[C@H]1CC[C@H]2[C@@H]3CC[C@@H]4C[C@H](O)CC[C@]4(C)[C@H]3C[C@H](O)[C@]12C
active: Potency [5] 54.6 µM
inactive: Potency [1] | Potency [2] | Potency [4]

O=C(O)c1ccc(S(=O)(=O)O)cc1C(=O)O
inactive: Potency [1] | Potency [2] | Potency [3] | Potency [4] | Potency [6] | Potency [7]
